Only some compounds are listed: those with a hit (about 4.1% of all), similar ones and a draw of the others.
AmpC inh detg: qHTS Inhibitors of AmpC Beta-Lactamase (assay with detergent). P00811. AmpC hydrolysis of nitrocefin, absorbance 480 nm, 0.01% Triton. Potency, µM (series often up to 114 µM), without a hit: at the highest dose activity change, negative = inhibition, actives largely listed as inhibitors. 370,000 compounds, 0.041% hits. AID 485294, 2010;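 also: 0% = no-compound wells and -100% = no-enzyme wells; nearly all actives have a fitted effect of over 25% in size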
Target sequence (P00811 whole entry, looked up): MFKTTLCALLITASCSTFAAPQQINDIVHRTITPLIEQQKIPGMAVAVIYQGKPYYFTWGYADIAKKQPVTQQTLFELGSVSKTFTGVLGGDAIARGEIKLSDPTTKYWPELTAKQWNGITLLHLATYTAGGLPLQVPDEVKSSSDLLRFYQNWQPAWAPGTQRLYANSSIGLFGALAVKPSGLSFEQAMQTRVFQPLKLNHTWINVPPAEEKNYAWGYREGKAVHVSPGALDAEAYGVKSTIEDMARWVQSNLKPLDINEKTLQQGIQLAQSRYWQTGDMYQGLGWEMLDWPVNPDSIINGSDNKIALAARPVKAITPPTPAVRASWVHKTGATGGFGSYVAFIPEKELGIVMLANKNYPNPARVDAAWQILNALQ
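20 mM phosphate pH 7.0 + 0.01% (detergent screen) or 0.0001% Triton X-100; 5.3 nM AmpC reagent; cpd preinc 15 min RT; nitrocefin (800 uM stock) to start; A480 q20 s × 4 min; Activity was normalised to no-enzyme and no-compound control wells.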
AmpC no deterg: qHTS Inhibitors of AmpC Beta-Lactamase (assay without detergent) | P00811 | AmpC nitrocefin hydrolysis, absorbance 480 nm, 0.0001% Triton | Potency, µM (series often up to 57.1 µM), without a hit: at the highest dose activity change, negative = inhibition, hits mostly inhibitors | 330,000 compounds, 0.52% hits | AID 485341, 2010;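 also: plate controls were no compound for no effect and no enzyme for full effect; nearly all actives have a fitted effect of over 20% in size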
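20 mM phosphate pH 7.0 + 0.01% (detergent screen) or 0.0001% Triton X-100; 5.3 nM AmpC reagent; cpd preinc 15 min RT; nitrocefin (800 uM stock) to start; A480 q20 s × 4 min; Activity was normalised to no-enzyme and no-compound control wells.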
Sm TGR block: qHTS Assay for the Inhibitors of Schistosoma Mansoni Peroxiredoxins. Schistosoma mansoni thioredoxin glutathione reductase (TGR), Q962Y6. purified TGR, DTNB reduction, TNB absorbance 405 nm. Potency, µM (highest dose often 114 µM), for the others: at the top dose activity change, negative = inhibition, most hits filed as inhibitors. 360,000 compounds, 3% hits. AID 485364, 2010; also: nearly all actives have a fitted effect of over 60% in size
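Kinetic colorimetric format: TGR-catalysed, NADPH-driven DTNB reduction monitored via TNB absorbance. Enzyme dispensed at 20 nM; compound exposure 15 min at room temperature before reaction start.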
FMDV inh: High Throughput Screening for Foot and Mouth Disease Virus Antivirals. FMDV antiviral cell-based qHTS. Potency, µM (highest dose often 57.9 µM), for the others: at the highest dose activity change, negative = inhibition, most hits filed as inhibitors. 410,000 compounds, 1.2% hits. AID 1159524, 2015; calls by dose curve; tested in HEK293T cells; also: read-out not given here; nearly all actives have a fitted effect of over 45% in size
AMA1 RON2 block: qHTS for Inhibitors of AMA1-RON; Towards Development of Antimalarial Drug Lead: Primary Screen | Potency, µM (titrated, usually from 58.2 µM), inactives show at the top dose activity change, negative = inhibition, most hits filed as inhibitors | Plasmodium falciparum AMA1 (3D7) - RON2 peptide interaction | 360,000 compounds, 0.2% hits | AlphaScreen AMA1-biotinylated RON2 peptide binding | AID 720542, 2013;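 also: 0% = vehicle wells and -100% = peptide control; nearly all actives have a fitted effect of over 45% in size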
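AMA1 (3D7) with his tag at 25 nM final met compounds first, then biotinylated RON2 peptide at 25 nM; detection used donor plus acceptor beads, 10 µg/mL apiece, read by AlphaScreen after 30 min at room temperature.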
Numbers without * were called inactive; ? = inconclusive; nt = no result given; [ ] = remark or other dose. Unless noted, calls follow the shape of the dose curve; as a rule, active = well fitted curve in the direction sought with a large enough effect; inconclusive = small, poorly fitted or top-dose-only effect, or another doubt; inactive = no such curve, though single readings can be large; an effect the other way counts as inactive or inconclusive. Unless noted, % is scaled to controls: 0 for no effect and ±100 for the full control effect; potency is read from the fitted curve at half-maximal effect.

SMILES	AmpC inh detg	AmpC no deterg	Sm TGR block	FMDV inh	AMA1 RON2 block
O=C(/C=C/c1ccncc1)c1cc(Cl)ccc1O	1%	-2%	?	7%	-5%
O=C1c2ccccc2C(O)(Cc2ccccc2)N1Cc1ccco1 (stereo not given)	-1%	-14%	45µM*	nt	-4%
CCCCN1C(=O)CN(C2CCCCC2)C(=O)C1c1ccc(OC(C)C)c(OC)c1 (stereo not given)	5%	nt	4%	-16%	nt
CC(NC(=O)Nc1ccccc1)C(c1cccs1)N1CCOCC1 (stereo not given)	?	-12%	-19%	-9%	3%
O=C(Nc1ccccc1)NC1(C(=O)NCc2cccs2)CCCCC1	2%	0.14µM*	5%	nt	-3%
O=C(Nc1ccc(Cc2ccncc2)cc1)C1CCC(N2C(=O)C3C4C=CC(C5CC45)C3C2=O)CC1 (stereo not given)	-2%	58%	-8%	14µM*	-4%
Cc1ccn2c(C(=O)CSc3ccccc3Cl)c(C)nc2c1	2%	0.32µM*	-5%	-7%	-1%
O=C(NCCc1ccccn1)c1cc(-c2ccc(Cl)c(Cl)c2Cl)nc2ccccc12	3%	51%	-12%	40µM*	0%
COc1cccc2cc(C(=O)C3=C(O)C(=O)N(CCN4CCOCC4)C3c3ccc(C)o3)oc12 (stereo not given)	-2%	1%	28µM*	12%	9%
CC1(C)c2ccccc2N2CC(=O)NC21/C=C/c1ccco1 (stereo not given)	-11%	-10%	7.9µM*	-25%	-11%
CCc1ccc(NC(=O)C(=O)N/N=C(\C)CC(=O)Nc2ccc(OC)cc2)cc1	1%	1%	45µM*	29%	72%
Nc1cc2nc3ccccc3oc-2cc1=O	-3%	-43%	16µM*	13%	-3%
CC1=C(c2ccc(Cl)cc2)[N+](=O)C(C)(C)N1[O-]	?	-4%	20µM*	-6%	-2%
CCS(=O)(=O)c1c(S(=O)(=O)CC)c2cc(C(C)(C)C)ccn2c1C(=O)c1ccc(F)cc1	9%	nt	-6%	?	nt
CC(C)CC(NC(=O)C1CCC(C)CC1)C(=O)OCC(=O)c1ccc(Cl)cc1 (stereo not given)	-11%	nt	0%	-12%	nt
CC1(C)CC(=O)C2=C(C1)NC(Nc1nc3ccccc3o1)=NC21CCCC1	-1%	-6%	2%	5%	4%
COc1cc2c(cc1OC)C1O[C@](CCCCN3C(=O)c4ccccc4C3=O)(C2)OC2=C1C(=O)CC(C)(C)C2	-13%[22.9 µM]	140%[11.4 µM]	4.5µM*	nt	nt
CCCCSCCCNC(=O)c1cn(CC)c2ccc(S(=O)(=O)N3CCCCCC3)cc2c1=O	6%	nt	0%	-5%	nt
CCn1cc(C(=O)OCC(=O)Nc2cc(Cl)ccc2OC)c(=O)c2ccc(C)nc21	20%	nt	?	-23%	nt
COc1cc(OC)cc(-c2cc3ncccc3cn2)c1	6%	-11%	-20%	1%	-2%
CC1CN(CCOCCOc2ccccc2-c2ccccc2)CC(C)O1 (stereo not given)	-10%	109%	?	-8%	14µM*
CCOc1ccc(CC(=O)C2C(=O)CC(C)(C)CC2=O)cc1OCC	?	2%	13µM*	-8%	10%
O=C(Cn1ncc(Cl)c(Cl)c1=O)N1CCN(Cc2ccccc2)CC1	-11%	1%[11.4 µM]	8.9µM*	?	-9%
Cc1ccc(CSc2nc(-c3ccccc3C)nc3c2Cc2c(CO)cnc(C)c2O3)cc1	0%	nt	-7%	-18%	nt
CC1C/C(=C/c2cccs2)C(=O)/C(=C/c2cccs2)C1 (stereo not given)	-11%	-20%	-15%	13%	?
SMILES	AmpC inh detg	AmpC no deterg	Sm TGR block	FMDV inh	AMA1 RON2 block
Cc1ccc(CNC(=O)CSc2nc(=O)[nH]c3c2CCCC3)cc1	-5%	nt	7%	-10%	nt
COc1ccc(-c2nc3c4ccccc4n(CC(=O)N4CCN(c5ccc(F)cc5)CC4)c(=O)n3n2)cc1	4%	nt	2%	-16%	nt
COc1ccc(S(=O)(=O)N2CCCCC2)cc1C(=O)Nc1cccc(C(F)(F)F)c1	4%	nt	0%	-11%	nt
Cc1cc(-c2ccnc(-n3ncc(C(=O)NCc4cccnc4)c3C3CC3)n2)c(C)s1	nt	nt	nt	-12%	nt
O=C(Nc1cc(F)ccc1F)c1cc2nc(-c3ccco3)cc(C(F)(F)Cl)n2n1	6%	nt	22µM*	-5%	nt
CC(NC1=CC(=O)c2cccnc2C1=O)C(O)c1ccccc1 (stereo not given)	nt	nt	nt	28µM*	14%
COc1cccc(CN2CCNC(=O)C2CC(=O)NCC2CCOCC2)c1 (stereo not given)	1%	61%	35µM*	10%	37%
CCOC(=O)/C(C#N)=C\C1=C(N2CCCC2)CC(C)(C)OC1	-8%	-9%	-7%	-6%	6%
O=C(NCCN1CCC(n2c(=O)[nH]c3ccccc32)CC1)c1ccncc1	nt	nt	nt	0%	-5%
CC(C)N1CCC2(CC1)N=C(c1ccc3c(c1)OCO3)CC(c1cc(Cl)ccc1O)N2 (stereo not given)	-5%	18µM*	?	?	-12%
COc1ccc(C(c2oc(CO)cc(=O)c2O)c2oc(CO)cc(=O)c2O)cc1	1%	25%	35µM*	-1%	9%
CCOC(=O)CCC(=O)N1CCNC(=O)C1	6%	11µM*	14%	-12%	-3%
CC(C)(C=O)C1=CC(=O)c2ccccc2C1=O	?	-18%	3.2µM*	35µM*	-16%
O=C1/C(=C\c2ccc(-c3ccccc3Cl)o2)SC(=S)N1CC1CCCO1 (stereo not given)	?	-28%	-29%	19%	-17%
CSc1ccccc1OCc1cc(C(=O)N2CCN(c3ncccn3)CC2)no1	-1%	-38%	40µM*	3%	0%
CCCCCOc1ccccc1CN1C(=O)C(=O)c2cc(C)ccc21	0%	nt	-17%	0%	nt
COc1cc(/C=C/CN2CCOc3ccc(C(O)c4cccnc4)cc3C2)ccc1O (stereo not given)	nt	nt	nt	-16%	nt
Cn1cnc(S(=O)(=O)N2CCCC(C(=O)Nc3cccc(C#N)c3)C2)c1 (stereo not given)	12%	nt	9%	-7%	nt
Cc1ccc(/C=C2\SC(=S)N(CC3CCCO3)C2=O)o1 (stereo not given)	3%	-49%	4µM*	32%	?
CCOc1ccc(N2C(=O)CC(N3CCN(c4ccc(Cl)cc4)CC3)C2=O)cc1 (stereo not given)	-2%	-7%	3.2µM*	-5%	-4%
Cc1ccc2nsnc2c1N	-4%	-6%	-15%	-12%	3%
Cn1nnnc1Sc1ncnc2scc(-c3ccc(C#N)cc3)c12	5%	-11%	?	28µM*	nt
COc1cccc(CN2C(=O)NC(C)(C3CCN(Cc4ccc(C)o4)CC3)C2=O)c1OC (stereo not given)	nt	nt	nt	-17%	nt

Screens deposited in PubChem BioAssay by National Center for Advancing Translational Sciences (NCATS).
